Bioassay records deposited in PubChem by several laboratories.
A selection: hits, their analogues and other compounds. The true share with any hit is near 2%.
GalR3 antagonist – GalR3 antagonists in HEK293 cells, primary screen, cell-based, fluorescence readout. Galanin receptor type 3 (Homo sapiens), O60755. HEK293 GalR3-CNG cAMP membrane potential fluorescence; galR3 body fused to GalR1 C-terminus. inhibition, % at 3 µM. actives 0.44% (n = 360,000). AID 651719, 2012;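 active = inhibition above the screen-wide average plus 3 SD, cut at about 13% in these data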;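 also: forskolin and galanin both at EC90 stimulate the cells; cAMP rise reported by CNG channel membrane potential dye signal; 0% = forskolin plus galanin with DMSO and 100% = forskolin alone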
Target sequence (O60755 1-299 limits assumed): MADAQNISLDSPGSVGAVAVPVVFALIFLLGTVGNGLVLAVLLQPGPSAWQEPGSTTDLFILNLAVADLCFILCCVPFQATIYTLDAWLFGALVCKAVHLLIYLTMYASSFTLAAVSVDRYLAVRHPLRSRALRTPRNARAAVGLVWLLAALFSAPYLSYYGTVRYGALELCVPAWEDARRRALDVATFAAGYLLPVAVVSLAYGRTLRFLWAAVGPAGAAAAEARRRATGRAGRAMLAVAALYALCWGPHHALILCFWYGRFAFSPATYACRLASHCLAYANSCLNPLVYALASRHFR
Gli-Sufu antag – Gli-Sufu pathway antagonists, primary screen, luciferase luminescence, Sufu-KO-LIGHT cells, uHTS; inhibition, % at 5 µM; AID 588413, 2011; actives 0.74% (n = 340,000); Sufu-KO-LIGHT fibroblasts, Gli luciferase reporter luminescence;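 active = inhibition above about 55%, limit read from the data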;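 also: 0% = DMSO-treated cells and 100% = wells with medium but no cells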
Jurkat NFkB inh – inhibitors of induced NF-kB luciferase reporter, primary screen, TCR NF-kB activation inhibitor project, cell-based, luminescence, uHTS. Jurkat, PMA/ionomycin-induced NF-kB luciferase reporter. AID 435003, 2010. actives 0.53% (n = 330,000). inhibition, % at 4 µM; in the data active = inhibition above about 50%
697 NFkB inh – inhibitors of PMA/ionomycin-induced NF-kB reporter, 697 cells, primary screen, B-cell NF-kB inhibitor project, cell-based, luminescence, uHTS; 697 B-cell NF-kB luciferase reporter, 16 h; actives 0.33% (n = 330,000); inhibition, % at 4 µM; in the data active = inhibition above about 35%
NR2F2 inh – NR2F2 transcriptional activity inhibitors, primary screen, cell-based, luciferase reporter, HEK293T, luminescence; COUP transcription factor 2 (Homo sapiens), P24468; HEK293T NGFI-A luciferase reporter; inhibition, % at 8.6 µM; actives 0.7% (n = 370,000); AID 686940, 2013;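 active = inhibition above a per-plate cutoff, mean inhibition of test wells between control levels plus 3 SD, cut at about 38% in these data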;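 also: cells cotransfected with COUP-TFII expression vector driving the NGFI-A reporter; 0% = median of COUP-TF2 test wells and 100% = reporter-only cells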
697 NFkB conf – PMA/ionomycin-induced NF-kB reporter inhibitors, 697 retest, confirmation, B-cell NF-kB inhibitor project, cell-based, luminescence, single concentration. shares compounds with 697 NFkB inh. 697 B-cell NF-kB luciferase, 16 h. inhibition, % at 4 µM. actives 35% (n = 2,000); in the data active = inhibition mostly above about 28%, no sharp cut-off; inactive = mostly below about 22%
Active calls of the source: *; i = inactive; x = no result shown.

SMILES	GalR3 antagonist	Gli-Sufu antag	Jurkat NFkB inh	697 NFkB inh	NR2F2 inh	697 NFkB conf
CCN1CCN(c2cc(C)c3cc(NC(=O)CCC(=O)Nc4ccc(OC)c(OC)c4)ccc3n2)CC1	-3	0	-4	7	-6	x
CCCCCCCC[n+]1cccc(C(=O)N(CC)CC)c1	-2	-1	-2	11	8	x
COc1ccc(OC)c(S(=O)(=O)N(CC(=O)NC2CCC(C)CC2)c2cc(C)cc(C)c2)c1 (stereo not given)	x	x	x	x	-18	x
CC1(C)CC(=O)/C(=C(/O)CCCN2C(=O)c3ccccc3C2=O)C(=NC(C)(C)C)C1	-1	3	-27	-4	12	x
COc1cccc(/C=N\NC(=O)c2sc(N)nc2C)c1OC	-2	2	2	39*	-13	8
O=[N+]([O-])c1ccccc1N/N=C/c1cccc(O)c1O	-3	13	-34	i	-7	-190
CCc1ccc(S(=O)(=O)Nc2cccc(-c3ccc4nnc(C)n4n3)c2)s1	0	18	18	38*	-7	10
Cc1c(/N=C(\[O-])Nc2ccc(Br)cc2)sn[n+]1C	-5	-77	-86	-274	-50	-264
O=C(CSc1nnc(-c2ccco2)n1Cc1ccco1)c1ccc([N+](=O)[O-])cc1	x	x	x	x	5	x
N/C(=N\OC(=O)c1ccc(Cl)cc1)c1[nH]ncc1Br	-3	-69	-138	-394	-59	-275
O=C(OCc1cn(Cc2cccc(F)c2F)nn1)N1CCOCC1	x	x	x	x	-10	x
CC(C)CNc1ccc2c(c1)OC[C@@H](CC(C)C)NS2(=O)=O	x	x	x	x	19	x
CC(COc1ccccc1C#N)CN1CCC(C(O)(c2ccccc2)c2ccccc2)CC1 (stereo not given)	x	x	x	x	1	x
Cc1cccc(C(=O)n2c(=S)nc3ccccn32)c1	x	-103	-132	-337	x	-291
FC(F)(F)c1ccc(Cn2ccc3ccc(-c4ccc5ccn(Cc6ccccc6)c5c4)cc32)cc1	x	x	x	x	-7	x
CC(=O)Nc1nc2ccc(S(=O)(=O)N3CCCC3)cc2s1	0	2	7	-5	-12	x
O=S(=O)(Nc1cc(C(F)(F)F)ccc1N1CCOCC1)c1ccccc1	-3	-5	-4	11	0	x
COc1ccc(N2CCN(C(=O)c3cc4c(C)nc5ccccc5c4o3)CC2)cc1	-2	6	-13	-24	3	x
CCN1C(=O)c2cccc3c(S(=O)(=O)Nc4ccccc4)ccc1c23	x	42	-2	52*	x	43*
N#Cc1ccc(-c2cn(-c3ccccc3)c3[n+]2CCCS3)cc1	-4	10	-13	6	1	x
CCOC(=O)Cc1csc(NC(=S)NC(=O)c2ccc(C)cc2)n1	-1	28	-5	70*	0	89*
Cc1ccc2nc(NC(=O)c3ccco3)sc2c1	-9	-38	-52	-250	25	-271
Cc1ccc(-c2csc3ncnc(N4CCN(Cc5ccccc5)CC4)c23)cc1	-7	13	4	-9	-7	x
Cc1ccccc1Cn1cc(COC(=O)NCCc2ccccc2)nn1	x	x	x	x	-2	x
COc1ccc(/C=N/NC(=O)c2nc(-c3ccccc3)cc(-c3ccccc3)n2)cc1	-3	24	-22	9	-20	x
COc1ccc(-n2c(C)cc(/C=C3\C(=O)NN(c4ccccc4)C3=O)c2C)cc1	-11	0	-35	-30	-14	x
COCCCNC(=O)COc1ccc(-c2nccc(-c3ccccn3)n2)cc1	-3	10	3	53*	5	63*
CC(=O)c1cccc(S(=O)(=O)Nc2cc(C(F)(F)F)ccc2N2CCOCC2)c1	-6	0	11	39*	-1	32*
CCN1C(=O)c2cccc3c(S(=O)(=O)Nc4ccccn4)ccc1c23	1	34	3	58*	-114	54*
CCOC(=O)C(C)Oc1cccc2c(=O)n(CC(=O)Nc3ccc4c(c3)OCCO4)ccc12 (stereo not given)	x	8	-12	4	3	x
